Screening results (PubChem)
A selection: hits, their analogues and other compounds. The true share with any hit is near 1.5%.
RAD54 branch: blocks human RAD54 Holliday junction branch migration. FAM/BHQ fluorescence. Q92698. actives 0.14% (n = 360,000). inhibition, % at 10.4 µM;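 active = mean normalized replicate activity at least 40 and at least half of replicates scoring 40 or more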;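 also: 0% = median of neutral control wells and 100% = median of positive control wells; inhibitors cause a drop in the FAM fluorescence signal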
CendR NRP1 mod: alters CendR peptide binding to human NRP-1; O14786; FAM-RPARPAR peptide binding to NRP-1, fluorescence polarization; inhibition, % at 25 µM; actives 0.85% (n = 360,000);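 active = inhibition or corrected inhibition above about 18%, plus a signal ratio from 0.5 to 1.5, limit read from the data, passing the limit was not always enough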
Target sequence (O14786 whole entry, looked up): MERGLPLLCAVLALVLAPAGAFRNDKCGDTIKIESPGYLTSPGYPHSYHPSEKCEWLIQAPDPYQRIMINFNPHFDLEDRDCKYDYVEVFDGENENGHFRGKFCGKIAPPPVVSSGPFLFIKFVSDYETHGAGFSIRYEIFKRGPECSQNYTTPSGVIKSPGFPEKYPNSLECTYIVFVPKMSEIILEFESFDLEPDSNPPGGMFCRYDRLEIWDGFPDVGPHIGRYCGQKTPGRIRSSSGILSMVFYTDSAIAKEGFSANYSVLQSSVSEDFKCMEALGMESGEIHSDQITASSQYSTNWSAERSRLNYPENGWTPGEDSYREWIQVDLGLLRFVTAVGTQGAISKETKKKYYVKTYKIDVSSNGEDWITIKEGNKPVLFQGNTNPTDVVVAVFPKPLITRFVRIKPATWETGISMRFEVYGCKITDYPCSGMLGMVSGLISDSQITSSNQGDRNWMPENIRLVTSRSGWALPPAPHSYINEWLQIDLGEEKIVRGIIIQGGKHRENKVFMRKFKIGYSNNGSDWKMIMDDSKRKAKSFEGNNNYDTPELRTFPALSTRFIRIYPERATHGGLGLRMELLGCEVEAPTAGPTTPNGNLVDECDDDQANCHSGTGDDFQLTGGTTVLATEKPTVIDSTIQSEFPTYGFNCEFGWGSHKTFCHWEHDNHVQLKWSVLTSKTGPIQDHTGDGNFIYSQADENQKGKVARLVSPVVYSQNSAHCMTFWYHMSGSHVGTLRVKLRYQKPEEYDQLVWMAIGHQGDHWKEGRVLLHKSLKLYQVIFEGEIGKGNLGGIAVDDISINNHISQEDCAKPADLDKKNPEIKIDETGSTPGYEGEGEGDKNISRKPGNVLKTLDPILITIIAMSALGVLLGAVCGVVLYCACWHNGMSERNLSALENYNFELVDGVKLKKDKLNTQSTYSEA
miR122 inh: miR-122 inhibition in Huh7 cells. activation (reporter increase), % at 12.5 µM. Huh7 miR-122 Renilla luciferase sensor, 48 h; neutral wells = 0, positive control = 100. actives 0.3% (n = 340,000). AID 602342;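 active = mean replicate activation score at least 90 and every replicate individually at or above 90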;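 also: higher luciferase means less miR-122 activity so hits act as miR-122 inhibitors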
RAD52 inh: blocks human RAD52 DNA annealing. recombinant RAD52 DNA annealing, FRET fluorescence. inhibition, % at 18.7 µM. actives 0.46% (n = 360,000). AID 651710;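 active = every replicate showing at least 50% inhibition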
FID counter: displaces DNA intercalator in HCV helicase counter-screen; inhibition, % at 7.9 µM; DNA fluorescent intercalator displacement, fluorescence; actives 0.17% (n = 290,000); in the data active = inhibition above about 37%;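 also: 0% = vehicle and 100% = reference compound; higher means more ethidium bromide displaced from hairpin DNA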
Glyco luc inh: blocks N-linked glycosylation in D54 reporter cells | D54 ERlucT glycosylation luciferase reporter, 24 h; percent of 100 nM tunicamycin response | actives 0.23% (n = 360,000) | AID 588692 | reporter increase, % at 12.5 µM;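 active = mean luciferase reporter signal, scaled so untreated is 0 and the glycosylation-blocking control 100, at or above a set limit in every replicate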;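 also: luciferase carries N-glycosylation sites so blocking glycosylation raises the light; 0% = median of neutral control wells and 100% = median of 100 nM tunicamycin wells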
* marks the source's active call; other numbers are inactive results; . = no result given; ! = not active in a repeat; [ ] = another dose, or the depositor's remark.

SMILES | RAD54 branch | CendR NRP1 mod | miR122 inh | RAD52 inh | FID counter | Glyco luc inh
CC(C)NC(=O)N[C@H]1CC[C@H](CC(=O)NC2Cc3ccccc3C2)O[C@@H]1CO | 15 | . | -4[16.7 µM] | -10 | . | .
Cc1c(NC(=O)c2cnn3c(C(F)(F)F)cc(-c4ccco4)nc23)c(=O)n(-c2ccccc2)n1C | -2 | 23* | 2 | . | -6 | -2
Oc1ccc(Nc2nc3ccccc3nc2Nc2ccc(O)cc2)cc1 | -1 | -94 | 30 | . | 4 | 50*
CN(C)CCCN(C(=O)c1ccc([N+](=O)[O-])s1)c1nc2cc3c(cc2s1)OCCO3 | 13 | 18 | -1 | 34 | 30 | -2
O=C(C1CCCC1)N1CCCCN2[C@@H](CO)[C@@H](c3ccc(-c4cccc(F)c4)cc3)[C@@H]2C1 | 6 | . | -28[16.7 µM] | 47 | . | .
Cc1c(O)cc2c(c1O)C(=O)CC(c1ccccc1)O2 (configuration not stated) | 6 | -1 | -25 | -10 | . | 43*
CC1(c2ccccc2)CC(C)(C)n2c(O)c(C3=NC(=S)NC3=O)c3cccc1c32 (configuration not stated) | -4 | 26* | 4 | -1 | -5 | 2
C[C@@H]1CN([C@@H](C)CO)C(=O)Cc2cc(NC(=O)Nc3ccc(F)cc3)ccc2O[C@H]1CN(C)Cc1ccc(Oc2ccccc2)cc1 | 0 | . | -10[16.7 µM] | -15 | . | .
CCN(C[C@H]1N[C@@](CC)(C(=O)OC)[C@H]2C(=O)N(C)C(=O)[C@@H]12)S(=O)(=O)c1ccc(OC)cc1 | 4 | 28* | 0 | -10 | . | 0
Cc1c(NC(=O)CSc2nc(N)cc(N)n2)c(=O)n(-c2ccccc2)n1C | -1 | 20* | -4 | -6 | . | 3
NNC(=O)c1ccc(OCC2CC(c3ccc(Cl)cc3)=NO2)cc1 (configuration not stated) | 0 | 17 | 1 | -14 | -15 | 52*
O=C(Nc1ccc2c(c1)Cc1ccccc1-2)c1cccnc1 | 7 | 20* | . | -9 | -1 | -1
O=C(Nc1ccc(S(=O)(=O)N2CCOCC2)cc1)c1ccc2c(c1)S(=O)(=O)c1ccccc1C2=O | . | -10 | -7 | -7 | 1 | -5
O=C(C[C@@H]1C=C[C@H](NC(=O)CCN2CCCCC2)[C@H](CO)O1)Nc1ccccc1 | . | . | . | -6 | . | .
COc1ccc(NC(=O)c2ccc(F)cc2)cc1S(=O)(=O)Nc1cc(C)ccc1Br | . | 0 | . | . | -5 | -1
C[C@@H]1CN([C@@H](C)CO)C(=O)Cc2cc(NS(=O)(=O)c3ccc(F)cc3)ccc2O[C@@H]1CN(C)Cc1ccc(C(=O)Nc2ccccc2N)cc1 | -12 | . | 9[16.7 µM] | 0 | . | .
O=C(/C=C/c1ccc2c(c1)OCO2)NCCSCc1cccc(Cl)c1 | -6 | 0 | 115* | . | -18 | 1
Cc1ccc(C(=O)NCC(=O)OCC(=O)c2cc(C)n(Cc3ccco3)c2C)cc1 | -3 | 33* | -18 | -19 | -29 | 1
C[C@@H]1CN([C@H](C)CO)C(=O)CCCn2nncc2CO[C@@H]1CN(C)C(=O)CCC(F)(F)F | 6 | 27* | -1 | 5 | . | -3
OC(CN1CCNCC1)Cn1ccc2ccccc21 (configuration not stated) | . | . | . | . | 26 | .
C[C@H]1CN([C@@H](C)CO)C(=O)c2cccc(NC(=O)C3CCOCC3)c2O[C@H]1CN(C)Cc1ccncc1 | -2 | . | -3[16.7 µM] | -6 | . | .
CC1CC(C)CN(CC(=O)NC(c2ccccc2)c2ccccc2)C1 (configuration not stated) | . | 9 | . | -7 | 37* | -8
CCc1cccc(NC(=O)CCc2c(C)nn(-c3ccc(N4CCOCC4)nn3)c2C)c1 | -7 | 32* | 2 | -2 | -49 | -1
CCOCCCNCc1ccc(OC)cc1 | 0 | 0 | 0 | . | 3 | 1
CN(C)CCCN(CCCN(C)C)C(=S)Nc1ccc(S(=O)(=O)N2CCOCC2)cc1 | 2 | 4 | -15 | 1 | 37* | -1
SMILES | RAD54 branch | CendR NRP1 mod | miR122 inh | RAD52 inh | FID counter | Glyco luc inh
CCCN(C)C[C@H]1OCCCC[C@@H](C)Oc2ccc(NS(=O)(=O)c3ccc(C)cc3)cc2C(=O)N([C@H](C)CO)C[C@H]1C | 1 | . | -9[16.7 µM] | 47 | . | .
CC(C)NC(=O)NCC[C@@H]1CC[C@@H](NS(=O)(=O)c2ccccc2)[C@H](CO)O1 | . | . | . | 2 | . | .
COc1ccc(-c2ccc3c(c2)[C@@H]2[C@@H](CCN2C(=O)C2CC2)[C@@H](CO)N3C)cc1 | 10 | . | -10[16.7 µM] | 68* | . | .
CO[C@@H]1CN(C)C(=O)c2cc(NC(=O)Nc3cc(Cl)cc(Cl)c3)ccc2OC[C@H](C)NC[C@H]1C | . | . | -34[16.7 µM] | 57* | . | .
Cc1ccnc(NC(=O)c2cccc(S(=O)(=O)N3CCOCC3)c2)c1 | 0 | 0 | 3 | 4 | . | -4
COc1ccc2c3c([nH]c2c1)[C@H](CO)N(Cc1ccc2c(c1)OCO2)CC31CN(C(=O)Nc2c(C)noc2C)C1 | . | . | . | -13 | . | .
COc1ccc2nc(NC(=O)CN3CCN(C)CC3)sc2c1 | 2 | -1 | 1 | . | 6 | 0
C[C@@H]1CCCCO[C@H](CN(C)C(=O)c2ccncc2)[C@@H](C)CN([C@@H](C)CO)C(=O)c2cc(NC(=O)c3ccccc3)ccc2O1 | 6 | . | 8[16.7 µM] | 3 | . | .
C[C@H](CO)N1C[C@H](C)[C@H](CN(C)S(=O)(=O)c2ccc(Cl)cc2)Oc2ccc(NC(=O)Nc3ccc(F)cc3)cc2CC1=O | 3 | . | 1[16.7 µM] | 1 | . | .
CC(CN1CCOCC1)OC(=O)c1ccc2c(c1)OCCO2 (configuration not stated) | -13 | 27* | -1 | . | 3 | -2
COc1ccc(/C=N/Nc2cc(C)nc3ccccc23)cc1 | 97* | 19 | . | 91* | 33 | -7
O=C(C1CC1)N1C[C@@H]2N[C@H](C1)C2c1ccc(/C=C/c2ccccc2)cc1 (some centres not stated) | . | . | . | 51*! | . | .
COc1cc([C@H]2c3[nH]c4ccccc4c3C[C@H]3C(=O)N4[C@@H](c5cc(OC)c(OC)c(OC)c5)c5[nH]c6ccccc6c5C[C@H]4C(=O)N23)cc(OC)c1OC | -2 | -6 | -3 | . | -18 | 20
O=C(Nc1cccc(S(=O)(=O)N2CCOCC2)c1)C1=NN(c2ccccc2)C(=O)CC1 | -5 | 27* | 6 | -4 | -34 | -1
CSc1nc(C)c2c(n1)N(c1ccc(F)cc1)CC2 | . | -2 | -13 | . | -1 | -2
CCN(CC)S(=O)(=O)c1ccc(N2CCOCC2)c(NC(=O)c2ccc(F)cc2)c1 | . | 0 | . | -17 | -21 | 4
C[C@H]1CN([C@@H](C)CO)C(=O)Cc2cc(NC(=O)Cn3cnnn3)ccc2O[C@@H]1CN(C)C(=O)Nc1ccc(F)cc1 | . | . | 4[16.7 µM] | . | . | .
CCCN1CCC(=O)N([C@H](COc2ccccc2)CC(C)C)CC1 | -7 | 28* | 0 | -8 | -7 | 3
